# Measurements taken from the supplement of paper PMC6658780.
# Where a name gives a salt, the structure may show the parent alone. ± gives the standard deviation of the averaged measurements.
# How the values were obtained:
# [1] = tested on: Klebsiella pneumoniae KPC-119; experiment: percent growth inhibition of drug alone vs DMSO control; higher = more growth inhibition; conditions: antibiotic (0.125x MIC): none (0.1% DMSO)
# [2] = tested on: Klebsiella pneumoniae KPC-119; experiment: percent growth inhibition of drug + antibiotic vs DMSO control; higher = more growth inhibition
# [3] = tested on: Klebsiella pneumoniae NCTC-13439; experiment: percent growth inhibition of drug alone vs DMSO control; higher = more growth inhibition; conditions: antibiotic (0.125x MIC): none (0.1% DMSO)
# [4] = tested on: Klebsiella pneumoniae NCTC-13439; experiment: percent growth inhibition of drug + antibiotic vs DMSO control; higher = more growth inhibition; conditions: antibiotic (0.125x MIC): tigecycline; 7 µM
# [5] = antibiotic (0.125x MIC): colistin, 7 µM
# [6] = antibiotic (0.125x MIC): colistin, 20 µM
structure (smiles),measurement,setting,value
C[C@]12CC[C@H](O)C[C@@H]1CC[C@@H]1[C@@H]2CC[C@]2(C)C(=O)CC[C@@H]12 [Epiandrosterone],percent growth inhibition of drug alone,[1]; 7 µM,0.561 ± 2%
same,percent growth inhibition of drug alone,[1]; 20 µM,-1.04 ± 0.09%
same,percent growth inhibition,[2]; [5],-6.74 ± 2.2%
O=C([O-])c1ccccc1-c1c2cc(Br)c(=O)cc-2oc2[c]([Hg+])c([O-])c(Br)cc12.[Na+].[Na+].[OH-] [Merbromin],percent growth inhibition of drug alone,[1]; 7 µM,1.39 ± 0.87%
same,percent growth inhibition of drug alone,[1]; 20 µM,7.86 ± 1.4%
same,percent growth inhibition of drug alone,[3]; 7 µM,-0.236 ± 1.4%
same,percent growth inhibition of drug alone,[3]; 20 µM,15.7 ± 0.91%
same,percent growth inhibition,"[2]; antibiotic (0.125x MIC): gentamicin, 7 µM",2.44 ± 4%
same,percent growth inhibition,"[2]; antibiotic (0.125x MIC): meropenem, 20 µM",99.619 ± 0.036%
same,percent growth inhibition,[4],-5.98 ± 14%
C=CCN1CC[C@]23c4c5ccc(O)c4O[C@H]2C(=O)CC[C@@]3(O)[C@H]1C5 [Naloxone hydrochloride],percent growth inhibition of drug alone,[1]; 7 µM,-0.923 ± 1.2%
same,percent growth inhibition of drug alone,[1]; 20 µM,0.247 ± 1.1%
same,percent growth inhibition,[2]; [6],-10.2 ± 2.5%
CCn1cc(C(=O)O)c(=O)c2cc3c(cc21)OCO3 [Oxolinic acid],percent growth inhibition of drug alone,[1]; 7 µM,6.34 ± 3%
same,percent growth inhibition of drug alone,[1]; 20 µM,16.3 ± 9.5%
same,percent growth inhibition,[2]; [5],37.9 ± 7.2%
same,percent growth inhibition,[2]; [6],100.2 ± 0.18%
C[N+]1([O-])[C@@H]2C[C@@H](OC(=O)[C@H](CO)c3ccccc3)C[C@H]1[C@@H]1O[C@@H]12 (stereo partly drawn) [Scopolamin-N-oxide hydrobromide],percent growth inhibition of drug alone,[1]; 7 µM,-1.08 ± 2.3%
same,percent growth inhibition of drug alone,[1]; 20 µM,-2.41 ± 3.1%
same,percent growth inhibition,[2]; [6],7.85 ± 0.11%
C#CCN(C)[C@H](C)Cc1ccccc1 [Selegiline hydrochloride],percent growth inhibition of drug alone,[1]; 7 µM,-1.33 ± 2.5%
same,percent growth inhibition of drug alone,[1]; 20 µM,0.878 ± 0.49%
same,percent growth inhibition,[2]; [6],4.23 ± 6.9%
